The text below walks through data of PubChem BioAssay (Tox21).

Where “and” joins values, the source holds several entries; their conditions need not be identical. Identical values can stand only once. Records with an inconclusive call do not appear. Some compounds were tested as several samples or in several runs, with calls that do not always agree. Calls of active or inactive are those of the source. Unless noted, the call rests on the fitted dose curve; in most records, active means well fitted curve in the direction sought with a large enough effect in the repeat runs; inconclusive means weak or mixed curves; inactive means no such curve, though single readings can be large; an effect the other way counts as inactive or inconclusive.

Assay [1] is described as follows: Caspase-3/7 induction in CHO-K1 cells by small molecules, qHTS assay (AID 1346980). Further: nearly all actives have a fitted effect of over 15% in size. The procedure, abridged:
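Wild-type CHO-K1 cells exposed to compounds for 17hr at 37 C, 5% CO2. Caspase-3/7 activity then measured by Caspase-Glo 3/7 luminescence after 30min at room temperature.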

Assay [2] is described as follows: Caspase-3/7 induction in HepG2 cells by small molecules, qHTS cell viability counter screen (AID 1346981). Further: series mostly up to about 92 µM; nearly all actives have a fitted effect of over 30% in size. The essentials:
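Viability determined by CellTiter-Fluor fluorescence in HepG2 wells also used for the luminescent Caspase-Glo 3/7 read. Compounds were present for 16 hr at 37 C, 5% CO2 before reagent addition.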

The target of assay [3] is Nuclear receptor subfamily 1 group I member 2 (Homo sapiens) (UniProt O75469). Put plainly: Human pregnane X receptor (PXR) small molecule agonists, qHTS assay (AID 1346982). Further: nearly all actives have a fitted effect of over 35% in size. Further: potency means the concentration at half of the fitted maximal effect. The essentials:
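Compound-induced hPXR transactivation of a CYP3A4 luciferase reporter was scored in HepG2 PXR-Luc cells over 24 hr at 37 C, 5% CO2, by luminescence.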

Assay [4] concerns the target Acetylcholinesterase (Homo sapiens) (UniProt P22303). Put plainly: Acetylcholinesterase (AChE) small molecule antagonists: colormetric cell-based qHTS assay (AID 1347395; calls by dose curve; further: nearly all actives have a fitted effect of over 30% in size; further: potency means the concentration at half of the fitted maximal effect). The procedure, abridged: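 Homogeneous whole-cell format. SH-SY5Y cells seeded overnight, dosed with compound (30 min, 37 C, 5% CO2), then given DTNB/acetylthiocholine cocktail for 90 min at 37 C; colorimetric signal.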

Assay [5] shares this target. Put plainly: Acetylcholinesterase (AChE) small molecule antagonists: enzyme-based qHTS assay (AID 1347397; calls by dose curve; further: nearly all actives have a fitted effect of over 55% in size; further: potency means the concentration at half of the fitted maximal effect). As to conditions: Potency: AChE enzyme activity inhibition. The procedure, abridged: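 Recombinant human AChE (50 mU/mL) preincubated with compound 30 min at room temperature; acetylthiocholine plus DTNB then added, and thiocholine formation read colorimetrically after 10 min at room temperature. DMSO served as vehicle control.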

Assay [6] shares this target. Put plainly: Acetylcholinesterase (AChE) small molecule antagonists: fluorescence cell-based qHTS assay (AID 1347398; calls by dose curve; further: nearly all actives have a fitted effect of over 50% in size; further: potency means the concentration at half of the fitted maximal effect). The settings on record: Potency: AChE activity. The essentials: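 SH-SY5Y cells (2000/well), attached overnight, incubated with compound 30 min at 37 C. Acetylthiocholine plus Thiolite Green then added for 40 min at room temperature. Thiocholine fluorescence (Ex/Em 490/520 nm) reports cellular AChE activity.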

Assay [7] shares this target. The assay can be described thus: Acetylcholinesterase (AChE) small molecule antagonists: enzyme-based qHTS assay with human liver microsomes (AID 1347399; calls by dose curve; further: nearly all actives have a fitted effect of over 60% in size; further: potency means the concentration at half of the fitted maximal effect). The settings on record: Potency: qHTS inhibition. The essentials: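 Recombinant human AChE (50 mU/mL in the enzyme mix) and human liver microsomes (0.25 mg/mL final) were preincubated with compound and NADPH (0.25 mg/mL final) for 30 min at 37 C. Acetylthiocholine/DTNB was then added; thiocholine was read colorimetrically after 10 min at room temperature.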

Assay [8] deals with Cytochrome P450 2D6 (Homo sapiens) (UniProt P10635). The assay can be described thus: Cytochrome P450 Family 2 Subfamily D Member 6 (CYP2D6) small molecule antagonists: luciferase reporter qHTS assay (AID 1671196). Further: nearly all actives have a fitted effect of over 50% in size. Further: potency means the concentration at half of the fitted maximal effect. The procedure, abridged: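 Each well received CYP2D6 with its proluciferin substrate and chemical, sat 10 min, then got NADPH regeneration solution for 1 h at room temperature. Luminescence in RLU served as the activity measure.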
Cytochrome P450 2D6 (Homo sapiens), sequence (P10635 whole entry, looked up): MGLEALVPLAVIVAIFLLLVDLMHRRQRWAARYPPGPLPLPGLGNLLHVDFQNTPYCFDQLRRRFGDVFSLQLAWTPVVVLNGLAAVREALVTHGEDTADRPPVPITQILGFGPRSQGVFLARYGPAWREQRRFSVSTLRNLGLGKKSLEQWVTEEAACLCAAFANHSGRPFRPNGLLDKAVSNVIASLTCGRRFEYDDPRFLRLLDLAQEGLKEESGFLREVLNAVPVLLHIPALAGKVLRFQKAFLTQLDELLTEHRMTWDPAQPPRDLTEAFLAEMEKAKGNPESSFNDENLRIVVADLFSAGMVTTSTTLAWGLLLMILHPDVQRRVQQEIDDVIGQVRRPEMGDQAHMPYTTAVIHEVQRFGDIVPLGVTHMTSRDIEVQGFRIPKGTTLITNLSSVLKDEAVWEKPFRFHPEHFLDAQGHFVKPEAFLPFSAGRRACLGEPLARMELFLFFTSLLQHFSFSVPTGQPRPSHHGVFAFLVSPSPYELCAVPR

Assay [9] concerns the target Cytochrome P450 2C19 (Homo sapiens) (UniProt P33261). The assay can be described thus: Cytochrome P450 Family 2 Subfamily C Member 19 (CYP2C19) small molecule antagonists: luciferase reporter qHTS assay (AID 1671197). Further: nearly all actives have a fitted effect of over 65% in size. Further: potency means the concentration at half of the fitted maximal effect. The procedure, abridged: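 Enzyme-substrate mix with proluciferin substrate (P450-Glo CYP2C19 system) preincubated with compounds 10 min at room temperature; NADPH regeneration solution added, 37C for 1 h; detection reagent stops reaction, luminescence read after 20 min. Ketoconazole positive control.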

Assay [10] addresses Cytochrome P450 2C9 (Homo sapiens) (UniProt P11712). Put plainly: Cytochrome P450 Family 2 Subfamily C Member 9 (CYP2C9) small molecule antagonists: luciferase reporter qHTS assay (AID 1671198). Further: nearly all actives have a fitted effect of over 50% in size. Further: potency means the concentration at half of the fitted maximal effect. The essentials:
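P450-Glo proluciferin substrate with CYP2C9 enzyme; 10 min RT preincubation, then NADPH regeneration 1 h at 37C; luciferin detection reagent 20 min RT, luminescence in relative luminescence units.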

Assay [11] concerns the target Cytochrome P450 1A2 (Homo sapiens) (UniProt P05177). Put plainly: Cytochrome P450 Family 1 Subfamily A Member 2 (CYP1A2) small molecule antagonists: luciferase reporter qHTS assay (AID 1671199). Further: nearly all actives have a fitted effect of over 50% in size. Further: potency means the concentration at half of the fitted maximal effect. The procedure, abridged: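 Enzymatic CYP1A2 assay, human, luminescent: 10 min compound–enzyme–substrate preincubation, 1 h NADPH-dependent turnover, 20 min detection step, room temperature throughout. Reduced light indicates lower CYP1A2 activity.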

For assay [12], the target named is Voltage-gated inwardly rectifying potassium channel KCNH2 (Homo sapiens) (UniProt Q12809). The assay can be described thus: Human Ether-a-go-go-Related Gene (hERG) channel small molecule antagonists: fluorescence cell-based qHTS assay (AID 1671200). The procedure, abridged:
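Thallium served as the potassium surrogate; its influx into dye-loaded U2OS cells carrying the channel was measured by fluorescence over 2 min.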

Assay [13] has as its target Cytochrome P450 3A4 (Homo sapiens) (UniProt P08684). Put plainly: Cytochrome P450 Family 3 Subfamily A Member 4 (CYP3A4) small molecule antagonists: luciferase reporter qHTS assay (AID 1671201). Further: nearly all actives have a fitted effect of over 50% in size. Further: potency means the concentration at half of the fitted maximal effect. The procedure, abridged: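 Relative luminescence units after 20 min with luciferin detection reagent served as read-out. Beforehand, CYP3A4 turned over a proluciferin substrate for 1 h at room temperature with NADPH regeneration, following 10 min compound preincubation.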

Assay [14] has as its target Nuclear receptor subfamily 1 group I member 2 (Homo sapiens) (UniProt O75469). The assay can be described thus: CYP3A4 induction through human pregnane X receptor (PXR) by small molecules, qHTS assay (AID 1346984). Further: nearly all actives have a fitted effect of over 40% in size. The essentials:
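Readings come from a luciferase reporter: DPX-2 cells, which are HepG2 cotransfected with PXR and a CYP3A4-promoter construct, were exposed to test compounds for 24 h at 37C before One-Glo detection.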

The target is the same in assay [15]. The assay can be described thus: Human pregnane X receptor (PXR) activation by small molecules, qHTS assay (AID 1346985). Further: nearly all actives have a fitted effect of over 40% in size. The procedure, abridged: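 DPX-2 cells (HepG2 co-transfected with a PXR response element and a CYP3A4-promoter luciferase construct) were seeded at 2,000 per well, rested 5 hr at 37C, then exposed to DMSO-dissolved compounds for 24 hr. Activation was read as luciferase luminescence.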

Cytochrome P450 3A4 (Homo sapiens), sequence (P08684 whole entry, looked up): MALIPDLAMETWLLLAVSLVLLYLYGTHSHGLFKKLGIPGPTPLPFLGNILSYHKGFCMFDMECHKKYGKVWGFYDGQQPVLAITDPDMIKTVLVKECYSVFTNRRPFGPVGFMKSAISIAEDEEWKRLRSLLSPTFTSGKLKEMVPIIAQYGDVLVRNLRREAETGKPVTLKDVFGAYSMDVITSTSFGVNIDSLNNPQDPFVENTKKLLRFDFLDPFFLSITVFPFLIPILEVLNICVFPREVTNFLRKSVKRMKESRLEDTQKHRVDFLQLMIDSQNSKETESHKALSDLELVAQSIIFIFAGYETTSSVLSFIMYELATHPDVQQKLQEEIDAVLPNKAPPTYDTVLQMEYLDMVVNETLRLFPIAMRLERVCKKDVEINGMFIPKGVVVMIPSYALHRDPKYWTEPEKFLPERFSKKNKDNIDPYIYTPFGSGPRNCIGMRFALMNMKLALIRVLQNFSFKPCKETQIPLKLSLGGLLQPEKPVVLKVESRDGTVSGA
Nuclear receptor subfamily 1 group I member 2 (Homo sapiens), sequence (O75469 whole entry, looked up): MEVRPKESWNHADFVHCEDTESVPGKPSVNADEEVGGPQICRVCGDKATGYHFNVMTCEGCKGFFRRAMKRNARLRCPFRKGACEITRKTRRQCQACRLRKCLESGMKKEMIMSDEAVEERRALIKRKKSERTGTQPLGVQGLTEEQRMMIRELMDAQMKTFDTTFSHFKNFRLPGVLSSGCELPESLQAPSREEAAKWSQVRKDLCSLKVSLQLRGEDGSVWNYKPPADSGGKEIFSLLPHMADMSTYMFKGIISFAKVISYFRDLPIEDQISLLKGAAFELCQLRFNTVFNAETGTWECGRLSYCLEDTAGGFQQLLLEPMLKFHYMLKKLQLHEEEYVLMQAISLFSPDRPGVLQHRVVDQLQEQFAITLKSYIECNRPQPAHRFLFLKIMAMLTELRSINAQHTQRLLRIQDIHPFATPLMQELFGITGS
Acetylcholinesterase (Homo sapiens), sequence (P22303 whole entry, looked up): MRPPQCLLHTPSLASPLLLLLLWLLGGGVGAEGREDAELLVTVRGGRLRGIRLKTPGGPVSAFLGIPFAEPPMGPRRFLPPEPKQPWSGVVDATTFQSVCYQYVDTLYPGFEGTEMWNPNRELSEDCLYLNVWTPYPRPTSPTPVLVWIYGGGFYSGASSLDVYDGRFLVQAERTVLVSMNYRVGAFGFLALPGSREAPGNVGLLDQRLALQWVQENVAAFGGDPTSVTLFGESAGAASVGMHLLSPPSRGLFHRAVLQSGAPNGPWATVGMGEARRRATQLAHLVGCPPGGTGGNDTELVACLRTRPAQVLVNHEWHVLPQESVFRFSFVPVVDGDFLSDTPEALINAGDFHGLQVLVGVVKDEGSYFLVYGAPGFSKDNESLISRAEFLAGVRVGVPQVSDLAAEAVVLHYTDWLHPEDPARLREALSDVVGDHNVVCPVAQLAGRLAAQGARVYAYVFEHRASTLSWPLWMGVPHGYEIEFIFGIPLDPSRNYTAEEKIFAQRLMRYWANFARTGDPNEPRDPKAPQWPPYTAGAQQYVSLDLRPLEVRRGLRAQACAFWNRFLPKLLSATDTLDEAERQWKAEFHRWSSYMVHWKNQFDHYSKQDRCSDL
Voltage-gated inwardly rectifying potassium channel KCNH2 (Homo sapiens), sequence (Q12809 whole entry, looked up): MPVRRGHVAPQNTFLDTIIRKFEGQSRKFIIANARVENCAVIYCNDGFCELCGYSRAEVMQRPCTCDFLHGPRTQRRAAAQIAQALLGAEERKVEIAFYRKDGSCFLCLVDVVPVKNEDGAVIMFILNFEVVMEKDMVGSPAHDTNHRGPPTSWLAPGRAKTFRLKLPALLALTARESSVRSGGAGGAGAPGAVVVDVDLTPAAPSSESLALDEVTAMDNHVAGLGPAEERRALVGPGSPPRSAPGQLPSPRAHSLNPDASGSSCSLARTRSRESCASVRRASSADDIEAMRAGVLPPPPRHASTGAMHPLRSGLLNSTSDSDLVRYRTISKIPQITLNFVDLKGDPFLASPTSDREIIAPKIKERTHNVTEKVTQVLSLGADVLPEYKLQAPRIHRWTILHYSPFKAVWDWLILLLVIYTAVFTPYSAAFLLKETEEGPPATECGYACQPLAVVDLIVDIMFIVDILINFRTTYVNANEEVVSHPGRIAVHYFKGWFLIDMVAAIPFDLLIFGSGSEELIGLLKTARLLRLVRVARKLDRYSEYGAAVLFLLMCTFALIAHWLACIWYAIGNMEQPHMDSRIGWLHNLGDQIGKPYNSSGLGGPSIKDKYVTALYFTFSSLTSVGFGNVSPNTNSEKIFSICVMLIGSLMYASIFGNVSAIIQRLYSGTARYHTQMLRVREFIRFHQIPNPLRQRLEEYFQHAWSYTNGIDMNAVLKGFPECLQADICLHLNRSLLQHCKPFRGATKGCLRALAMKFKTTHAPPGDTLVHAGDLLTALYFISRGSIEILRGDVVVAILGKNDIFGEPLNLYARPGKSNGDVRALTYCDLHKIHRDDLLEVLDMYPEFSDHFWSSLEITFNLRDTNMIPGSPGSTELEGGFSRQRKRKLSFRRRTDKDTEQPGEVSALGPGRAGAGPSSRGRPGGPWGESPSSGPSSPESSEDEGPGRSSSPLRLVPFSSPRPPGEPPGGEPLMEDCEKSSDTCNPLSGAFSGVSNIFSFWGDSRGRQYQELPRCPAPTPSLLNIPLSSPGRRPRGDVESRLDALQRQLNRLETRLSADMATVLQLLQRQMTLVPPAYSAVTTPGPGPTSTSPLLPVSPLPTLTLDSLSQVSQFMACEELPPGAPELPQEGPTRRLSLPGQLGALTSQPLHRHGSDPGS
Cytochrome P450 2C9 (Homo sapiens), sequence (P11712 whole entry, looked up): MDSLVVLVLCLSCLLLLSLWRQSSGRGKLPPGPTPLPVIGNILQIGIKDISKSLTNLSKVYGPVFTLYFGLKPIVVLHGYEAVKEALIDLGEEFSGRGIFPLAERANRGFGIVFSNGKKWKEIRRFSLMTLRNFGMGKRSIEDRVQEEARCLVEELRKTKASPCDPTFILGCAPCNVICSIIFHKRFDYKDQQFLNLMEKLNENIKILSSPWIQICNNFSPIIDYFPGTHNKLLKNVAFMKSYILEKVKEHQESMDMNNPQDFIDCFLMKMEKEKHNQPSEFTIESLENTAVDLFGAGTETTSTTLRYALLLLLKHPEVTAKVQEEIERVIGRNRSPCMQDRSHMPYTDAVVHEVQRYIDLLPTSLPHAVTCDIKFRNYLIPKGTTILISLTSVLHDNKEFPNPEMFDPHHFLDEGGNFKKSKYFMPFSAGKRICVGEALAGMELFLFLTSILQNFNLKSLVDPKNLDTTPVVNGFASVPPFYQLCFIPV
Cytochrome P450 2C19 (Homo sapiens), sequence (P33261 whole entry, looked up): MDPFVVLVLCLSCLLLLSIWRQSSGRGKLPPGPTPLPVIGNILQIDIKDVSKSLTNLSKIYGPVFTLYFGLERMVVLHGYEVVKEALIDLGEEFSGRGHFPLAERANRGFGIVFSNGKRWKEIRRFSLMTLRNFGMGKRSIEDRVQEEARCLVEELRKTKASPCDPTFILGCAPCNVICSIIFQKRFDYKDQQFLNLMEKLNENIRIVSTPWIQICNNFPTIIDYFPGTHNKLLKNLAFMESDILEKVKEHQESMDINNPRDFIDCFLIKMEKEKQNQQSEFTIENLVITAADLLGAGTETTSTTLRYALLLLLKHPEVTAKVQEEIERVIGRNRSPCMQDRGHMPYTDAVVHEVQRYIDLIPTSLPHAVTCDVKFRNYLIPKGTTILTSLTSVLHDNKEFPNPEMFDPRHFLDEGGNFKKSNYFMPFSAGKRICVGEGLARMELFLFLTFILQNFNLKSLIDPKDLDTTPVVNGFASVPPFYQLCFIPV
Cytochrome P450 1A2 (Homo sapiens), sequence (P05177 whole entry, looked up): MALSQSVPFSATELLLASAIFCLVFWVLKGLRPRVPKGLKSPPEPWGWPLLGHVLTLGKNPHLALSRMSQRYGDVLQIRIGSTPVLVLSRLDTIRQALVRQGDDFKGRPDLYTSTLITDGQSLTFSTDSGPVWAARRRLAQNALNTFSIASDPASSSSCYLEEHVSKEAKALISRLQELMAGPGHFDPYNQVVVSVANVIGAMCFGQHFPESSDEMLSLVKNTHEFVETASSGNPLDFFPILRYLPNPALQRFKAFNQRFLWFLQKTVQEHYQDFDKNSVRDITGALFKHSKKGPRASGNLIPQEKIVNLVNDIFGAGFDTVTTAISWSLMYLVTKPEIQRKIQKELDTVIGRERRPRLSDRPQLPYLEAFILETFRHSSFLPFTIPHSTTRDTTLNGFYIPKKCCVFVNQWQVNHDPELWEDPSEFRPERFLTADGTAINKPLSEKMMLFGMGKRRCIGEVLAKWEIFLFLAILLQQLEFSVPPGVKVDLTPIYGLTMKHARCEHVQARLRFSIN

In the case of `C=CCO`, the compound was called inactive in assay [1]. Also, the Potency entry in [2], in assay [3], in assay [4], in assay [5], in [6] and in assay [7] was “inactive” each time. In addition, the Potency entry in assay [8], in assay [9], in [10], in [11], in assay [12] and in assay [13] was “inactive” in each case.
As for `Nc1ccccc1C(=O)O`, the result in assay [1] and in assay [14] was inactive. The Potency result in assay [2], in assay [3], in [15], in assay [4], in assay [5] and in [6] was “inactive” each time. Also, the Potency entry in [7], in [9], in assay [10], in assay [12] and in [13] was “inactive” each time. The Potency was 63.6 µM (active) and inactive in assay [8]; 40.1 µM (active) and inactive in [11].
For the compound `Cc1cc(-c2cc(C)c(N)c(C)c2)cc(C)c1N`, the result in assay [1] was inactive. The Potency entry in assay [2], in assay [4], in [5], in assay [6], in [7] and in [12] was “inactive” in each case. Also, the Potency in assay [3] was 54.6 µM (active) and 26.8 µM (active); in assay [8], 22.5 µM (active) and 15.6 µM (active); in assay [9], 10.1 µM (active) and 8.78 µM (active); in assay [10], 40 µM (active) and 22 µM (active); in assay [11], 712 nM (active) and 311 nM (active); in [13], 34.9 µM (active).
Take `Clc1ccccc1Cl`: the result in assay [1] and in assay [14] was inactive. The Potency result in assay [2], in [3], in assay [15], in assay [4], in assay [5] and in [6] was “inactive” throughout. Further, the Potency entry in assay [7], in assay [8], in [9], in assay [10], in [11] and in assay [12] was “inactive” each time. Moreover, the Potency entry in assay [13] was “inactive”.
For the compound `CNC(=O)Oc1ccccc1OC(C)C`, the outcome in [1] was inactive. The Potency result in assay [2], in [3], in [8], in assay [9], in [10] and in assay [12] was “inactive” throughout. For the same compound, in assay [13], the Potency entry is “inactive”. The Potency in assay [4] is 2 µM (active) and 2.24 µM (active); in assay [5], 3.18 µM (active) and 3.17 µM (active); in [6], 798 nM (active) and 1.59 µM (active); in [7], 22.5 µM (active) and 22.4 µM (active); in [11] it was 35.6 µM (active).
Regarding `Nc1c(Cl)c(Cl)nc(C(=O)O)c1Cl`, the compound was classed as inactive in assay [1]. Further, the Potency result in assay [2], in assay [4], in [5], in assay [6], in [7] and in [8] was “inactive” each time. In addition, the Potency entry in assay [12] and in assay [13] was “inactive” each time. The Potency was 56.1 µM (active) and inactive in assay [3]; “inactive and 8.22 µM (active)” in assay [9]; “inactive and 65.3 µM (active)” in assay [10]; 39.5 µM (active) and inactive in assay [11].
For the compound `O=NN1CCCC1`, the compound was classed as inactive in assay [1]. The Potency result in assay [2], in assay [3], in [5], in [6], in assay [7] and in assay [8] was “inactive” in each case. Also, the Potency entry in assay [10], in [12] and in [13] was “inactive” in each case. For the same compound, the Potency in [4] was 13.2 µM (active) and inactive; in [9] it was 33.2 µM (active) and inactive; in [11], 33.2 µM (active) and inactive.
